# Experimental data reported in PubChem BioAssay (NCATS).
# Results filed as inconclusive are left out. Unmarked numbers belong to inactive results. Active and inactive are the calls of the source. Calls follow the shape of the dose curve; as a rule, active = well fitted cell-killing curve with a large enough effect; inconclusive = small, poorly fitted or top-dose-only effect, or effect the other way; inactive = flat fitted curve, though single readings scatter. Where a SMILES comes first, the peptide text is derived from it. [ ]: non-standard residue; d: D form. pGlu = O=C1CC[C@@H](C(=O)O)N1
# System: Hek293T
# Assay: Primary qHTS to identify gynecologic anti-cancer compounds using libraries of approved drugs and bioactive compounds (AID 1345084); also: nearly all actives have a fitted effect of over 55% in size
# Details: Gynecologic cancer cell panel viability, ATPlite luminescence, 48 h, control line for the selectivity index; series mostly up to 57.5 µM; activity change, negative = cytotoxicity: at the top concentration
# How it was run: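 In this quantitative HTS, cell killing is estimated from loss of ATP-dependent luciferase light. Cells see five compound concentrations over a 48 h exposure.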
# % is scaled to controls: 0 for no effect and ±100 for the full control effect; potency is read from the fitted curve at half-maximal effect.
SMILES,"activity change, negative = cytotoxicity",Potency
CN1CC(=O)N2[C@H](c3ccc4c(c3)OCO4)c3[nH]c4ccccc4c3C[C@@H]2C1=O,-1.03%,
COc1ccc2cc(C=O)ccc2c1,-5.4%,
COC(=O)C1=CO[C@@H](O)[C@@H]2C(CO)=CC[C@H]12,-1.61%,
CCOC(=O)CN1CCCC1=O,-5.18%,
NCC[C@H](O)C(=O)N[C@@H]1C[C@H](N)[C@@H](O[C@H]2O[C@H](CN)[C@@H](O)[C@H](O)[C@@H]2O)[C@H](O)[C@@H]1O[C@H]1O[C@H](CO)[C@@H](O)[C@H](N)[C@@H]1O,1.79% [at 0.462 µM],
Cc1nc(N)nc(N)c1-c1ccc(Cl)c(Cl)c1,,1.58 µM (active)
CC1(C)O[C@@H]2C[C@H]3[C@@H]4C[C@H](F)C5=CC(=O)C=C[C@]5(C)[C@@]4(F)[C@@H](O)C[C@]3(C)[C@]2(C(=O)CO)O1,3.43%,
Cc1[nH]cnc1-c1ccc(Cl)cc1,2.43%,
OC1(c2ccccc2)CCNCC1,-5.04%,
CC(=O)N[C@@H](CO)C(=O)N[C@@H](CC(=O)O)C(=O)N[C@@H](CCCCN)C(=O)N1CCC[C@H]1C(=O)O (Ac-SDKP-OH),0.945%,
CCOC(=O)c1cc(=O)c2c(OCC(COc3cccc4oc(C(=O)OCC)cc(=O)c34)OC(=O)[C@@H](N)CCCCN)cccc2o1,10.3%,
C/C(=C(/OCCOc1ccc(Cl)cc1)c1ccc(Cl)cc1Cl)n1ccnc1,-11.6%,
O=C(c1cc(O)c(O)c(O)c1)c1ccc(O)c(O)c1O,2.05%,
CCOC(=O)Oc1ccc(CCNC(=O)[C@H](CCSC)NC(C)=O)cc1OC(=O)OCC,-2.35%,
CCOCCn1c(C2CCN(CCc3ccc(C(C)(C)C(=O)O)cc3)CC2)nc2ccccc21,23.8%,
Cc1ccc(CCn2c3c(c4cc(Cl)ccc42)CN(C)CC3)cn1,-18.7%,
O=C1NC(c2ccccc2)(c2ccccc2)C(=O)N1COP(=O)(O)O,-6.05%,
CCCC(=O)O[C@]1(C(=O)CC)CC[C@H]2[C@@H]3CCC4=CC(=O)CC[C@]4(C)[C@H]3[C@@H](O)C[C@@]21C,-4.2%,
CCNC(=O)[C@@H]1CCCN1C(=O)[C@H](CCCN=C(N)N)NC(=O)[C@H](CC(C)C)NC(=O)CNC(=O)[C@H](Cc1ccc(O)cc1)NC(=O)[C@H](CO)NC(=O)[C@H](Cc1c[nH]c2ccccc12)NC(=O)[C@H](Cc1cnc[nH]1)NC(=O)[C@@H]1CCC(=O)N1 ([pGlu]HWSYGLRP-NHEt),5.58%,
CC(=O)c1cc2ccccc2s1,3.79%,

SMILES,"activity change, negative = cytotoxicity",Potency
Fc1ccc(C(c2ccc(F)cc2)N2CCNCC2)cc1,3.36%,
CN(C)CCN(Cc1ccsc1)c1ccccn1,1.35%,
COc1ccc(OC(=O)N(CC(=O)O)Cc2ccc(OCCc3nc(-c4ccccc4)oc3C)cc2)cc1,1.09%,
CN(C)CCN1CCN(c2cccc(Cl)c2)C1=O,3.58%,
Cc1oc(-c2ccccc2)nc1CCC(=O)c1ccc(CC2SC(=O)NC2=O)cc1 (stereo not given),-0.398%,
COC(=O)c1cc(S(N)(=O)=O)ccc1OC,5.36%,
Nc1ncnc2c1ncn2Cc1c(F)cccc1Cl,-4.45%,
O=C1c2ccccc2CCc2ccccc21,3.91%,
CC(C)C[C@@H]1[C@H](c2ccccc2)OC(=O)N1CCCN1CCCCCC1,-24.5%,
CC(C)(C)c1ccc(C(=O)CCCCl)cc1,-19.7%,
CC(Oc1c(Cl)cccc1Cl)C1=NCCN1 (stereo not given),-12.8%,
CC(=O)N1CCN(c2ccc(O)cc2)CC1,-0.173%,
O=C1Nc2cc(Cl)ccc2Oc2ccccc21,2.76%,
Cc1ccc(C(=O)C(=O)O)cc1C,-5.65%,
Cc1ccc2c(Cl)cc(Cl)c(O)c2n1,-9.61%,
CCCCOCCOC(=O)c1cccnc1,-0.45%,
CN1Cc2cc(C(=O)N3CCC(C4CCNCC4)CC3)ccc2N[C@@H](CC(=O)O)C1=O,2.29%,
O=C(O)Cn1c(=O)n(Cc2ccc(Br)cc2F)c(=O)c2ccc(Cl)cc21,-1.95%,
COC(=O)/C=C(/C)N,3.5%,
CC(C)(C)NCC(O)COc1ccccc1OCC1CCCO1 (stereo not given),-0.041%,
